Compound activity deposited in PubChem BioAssay by National Center for Advancing Translational Sciences (NCATS).
Only some compounds are listed: those with a hit (about 2.9% of all), similar ones and a draw of the others.
POLK inh = qHTS for Inhibitors of Polymerase Kappa; DNA polymerase kappa (Homo sapiens), Q9UBT6; purified Pol kappa, fluorescent DNA synthesis assay, 10 min; Potency, µM (series often up to 107 µM), for inactives: at the top dose activity, negative = inhibition, actives largely listed as inhibitors; 400,000 compounds, 0.53% hits; note: potency is the fitted concentration of half-maximal effect; % is set by controls: 0 for no effect and ±100 for the full control effect
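Fluorescent qHTS in 1536-well format: enzyme (10 nM) and compound sat 15 min at room temperature before 50 nM substrate (final) was added. Signal taken at 0 and 10 min; no-enzyme buffer wells were negative controls.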
Pol eta inh = qHTS for Inhibitors of Polymerase Eta | 390,000 compounds, 1.2% hits | recombinant Pol eta, fluorescent DNA replication assay | Potency, µM (titrated, usually from 114 µM), inactives show at the highest dose activity change, negative = inhibition, hits mostly inhibitors | DNA polymerase eta (Homo sapiens), Q9Y253; note: potency is the fitted concentration of half-maximal effect; % is set by controls: 0 for no effect and ±100 for the full control effect
Target sequence (Q9Y253 whole entry, looked up): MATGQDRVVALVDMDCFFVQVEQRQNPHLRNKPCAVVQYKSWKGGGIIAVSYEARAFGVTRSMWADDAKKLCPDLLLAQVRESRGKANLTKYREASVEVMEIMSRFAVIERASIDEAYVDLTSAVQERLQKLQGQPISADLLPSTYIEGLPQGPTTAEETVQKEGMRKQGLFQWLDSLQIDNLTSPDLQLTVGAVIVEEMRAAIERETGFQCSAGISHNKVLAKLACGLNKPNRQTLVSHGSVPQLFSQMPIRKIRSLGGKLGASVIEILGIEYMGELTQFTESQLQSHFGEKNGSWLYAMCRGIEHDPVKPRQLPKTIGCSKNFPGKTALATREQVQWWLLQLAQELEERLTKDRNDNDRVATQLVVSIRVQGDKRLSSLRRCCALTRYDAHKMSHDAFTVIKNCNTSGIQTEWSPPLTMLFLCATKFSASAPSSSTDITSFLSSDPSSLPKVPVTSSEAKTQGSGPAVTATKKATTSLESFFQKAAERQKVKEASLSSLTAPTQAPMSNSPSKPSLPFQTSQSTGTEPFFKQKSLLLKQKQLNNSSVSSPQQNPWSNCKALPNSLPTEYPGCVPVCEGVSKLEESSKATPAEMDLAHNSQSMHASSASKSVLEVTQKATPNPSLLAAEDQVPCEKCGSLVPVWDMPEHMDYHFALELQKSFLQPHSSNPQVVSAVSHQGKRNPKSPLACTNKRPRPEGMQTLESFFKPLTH
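Fluorescent replication assay: 50 nM final substrate added after a 15 min room-temperature compound preincubation with 10 nM enzyme. Signal taken at 0 min and again at 10 min.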
PI5P4Ka inh = qHTS for Inhibitors of phosphatidylinositol 5-phosphate 4-kinase (PI5P4K) | 330,000 compounds, 1.2% hits | AID 652105, 2013 | PI5P4Kalpha enzyme, ADP-Glo luminescence, 60 min; hits give low values | max response, %; active = max response of -50% or lower; inconclusive = between -30% and -50%; inactive = -30% or higher; note: value at the top dose of about 77 µM; % is set by controls: 0 for no effect and ±100 for the full control effect
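ADP-Glo luminescence end-point after a 60 min room-temperature kinase reaction. PI5P4Kalpha and substrate in HEPES pH 7.4 buffer with EGTA, 0.1% CHAPS and 5% DMSO; ATP at 5 microM final.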
POLB inh = qHTS Assay for Inhibitors of DNA Polymerase Beta; P06746; Pol beta primer extension/strand displacement, fluorescence kinetic; Potency, µM (top dose mostly 114 µM), without a hit: top-dose activity change, negative = inhibition, hits mostly inhibitors; 340,000 compounds, 1.3% hits; AID 485314, 2010; note: potency is the fitted concentration of half-maximal effect; % is set by controls: 0 for no effect and ±100 for the full control effect
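10 nM enzyme + cpd, 15 min RT; start with substrate 50 nM final; read 0 min and after 10 min RT. Corrected, normalized data; 4-parameter Hill curve fit.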
ALOX12 inh = Primary qHTS assay for inhibitors of human arachidonate 12S-lipoxygenase (ALOX12): Round 2. 580,000 compounds, 1.1% hits. Potency, µM (doses to about 108 µM), inactives show at the top dose activity change, negative = inhibition, hits mostly inhibitors. purified 12hLO, xylenol orange hydroperoxide absorbance; note: potency is the fitted concentration of half-maximal effect; % is set by controls: 0 for no effect and ±100 for the full control effect
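Hydroperoxide product was detected by ferrous iron/xylenol orange as the 573 to 405 nm absorbance ratio. Arachidonic acid at 40 uM (final) was turned over for 30 min at room temperature by 150 nM human 12hLO, pH 7.0 Hepes buffer, after 15 min compound preincubation.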
Pol iota inh = qHTS for Inhibitors of Polymerase Iota; Potency, µM (top dose mostly 115 µM), inactives show top-dose activity, negative = inhibition, usual class: inhibitors; DNA polymerase iota (Homo sapiens), Q9UNA4; Pol iota fluorescent replication assay, 10 min; 390,000 compounds, 1% hits; note: potency is the fitted concentration of half-maximal effect
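Pol iota at 10 nM preincubated 15 min with compounds at room temperature; reaction started with fluorescent substrate, 50 nM final. Fluorescence read kinetically at 0 and 10 min; buffer-only wells as negative control.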
Active calls of the source: *; ? = inconclusive; nt = not tested or not shown; [ ] = remark or other dose. Unless noted, calls come from the whole dose curve; as a rule, active = well fitted inhibition curve with a large enough effect; inconclusive = small, poorly fitted or top-dose-only effect, or another doubt; inactive = no such curve, though single readings can be large or run the other way.

SMILES	POLK inh	Pol eta inh	PI5P4Ka inh	POLB inh	ALOX12 inh	Pol iota inh
COc1cc(NC(=O)OC[C@H]2C[C@@H]3CCN2C[C@@H]3c2cc(-c3ccc(N(C)C)cc3)nc(C)n2)cc(OC)c1	nt	nt	nt	nt	45µM*	nt
CCOc1ccc(-c2nc3ccc(-c4nc5ccc(N6CCN(C)CC6)cc5[nH]4)cc3[nH]2)cc1	0.3µM*	nt	nt	nt	nt	nt
CCC(CC)c1cc([C@H]2CN3CC[C@H]2C[C@@H]3CNC(=O)Nc2ccc(C(C)=O)cc2)nc(-c2ccncc2)n1	nt	nt	nt	nt	-7%	nt
O=C(C1CC1)N1[C@H]2CC[C@@H]1c1cnc(-c3ccc(F)cc3)nc1C2	nt	nt	nt	nt	10%	nt
CCCCCn1c(NC(=O)c2ccco2)c(C(=O)OCC)c2nc3ccccc3nc21	-18%	22µM*	2	-8%	nt	1.4µM*
O=c1c2ccccc2nc(/C=C/c2ccccc2)n1-c1ccccc1F	0%[60.1 µM]	-13%	nt	3%	-13%	-4%
COc1cc2c(cc1OC1CCCC1)NC(=O)C21CCN(Cc2cccnc2)CC1	nt	nt	nt	nt	10%[176 µM]	nt
O=C1NC(=S)N(c2ccc(Cl)cc2)C(=O)/C1=C/N1CCN(C(=O)c2ccco2)CC1	-4%	-13%	-23	-2%	?	?
COCCCNC(=O)c1c(NC(=O)c2ccco2)n(Cc2ccccc2)c2nc3ccccc3nc12	-27%	?	0	10%	408%	3.2µM*
Cc1ccc(C=C2C(Cl)=C(Cl)C(Cl)=C2Cl)cc1	16µM*	11µM*	?	4µM*	nt	2.8µM*
CCOc1cc(CN2CCN(C(=O)COc3ccc4ccccc4c3)CC2)ccc1OC	nt	nt	nt	nt	-43%	nt
COc1ccc(Cc2c(O)[nH]c(=S)[nH]c2=O)cc1	-9%	15%	-56*	9%	28µM*	-4%
N[C@@H](Cc1ccc(Oc2cc(I)c(O)c(I)c2)c(I)c1)C(=O)O	nt	nt	nt	nt	5.1µM*	nt
CCOC(=O)C1(c2ccccc2)CCN(CCC(=O)Nc2cccc(Br)c2)CC1	-11%	-21%	18	nt	20µM*	-1%
CCc1ccc(CN2CCN(Cc3cc(Br)ccc3O)CC2)cc1	-10%	-20%	7	?	0.63µM*	64%
CC1Oc2cc3c(-c4c(O)cc(O)c5c(O)c6c(cc45)OC(C)C(C)C6=O)c(O)cc(O)c3c(O)c2C(=O)C1C (stereo not drawn)	35µM*	7.1µM*	-109*	35µM*	nt	4µM*
CC[C@@H]1[C@@H](C)O[C@@](O)([C@@H](C)[C@H](O)[C@H](C)[C@H]2OC(=O)C=CC=C[C@@H](C)[C@@H]([C@@H](C)[C@@H](O)[C@H](C)[C@@]3(O)C[C@H](O[C@H]4C[C@H](O)[C@H](O)[C@H](C)O4)[C@H](CC)[C@@H](C)O3)OC(=O)C=CC=C[C@@H]2C)C[C@H]1O[C@H]1C[C@H](O)[C@H](O)[C@H](C)O1	nt	nt	nt	nt	-22%[57.4 µM]	nt
N#C/C(=C/c1ccc(O)c(O)c1)C(N)=S	1.7µM*	nt	nt	nt	nt	nt
Cc1sc(-n2c(C)cc(C=C3C(=O)NC(=O)NC3=O)c2C)c(C#N)c1C	-10%	-16%	7	1%	?	?
CC(C)c1ccc(NC(=O)N2C[C@H]3C[C@@H](C2)c2cccc(=O)n2C3)cc1	-2%	-11%	5	14%	28%	24%
O=C1NC(=O)C(=Cc2coc3ccc(O)cc3c2=O)C(=O)N1	0%	?	-73*	18%	?	?
CN1/C(=C\C=Nc2ccccc2)C(C)(C)c2ccccc21	-8%	-3%	-1	5%	?	?
CCOc1cc(/C=C2\C(=O)NC(=O)N(CCc3ccc(F)cc3)C2=O)ccc1O	-9%	-9%	-58*	0%	?	?
CCOC(=O)C1CCN(/C=C2/C(=O)NC(=O)N(Cc3ccco3)C2=O)CC1	35µM*	7.1µM*	-73*	22µM*	41%	18µM*
CCC(CC)c1cc([C@H]2CN3CC[C@H]2C[C@@H]3CNC(=O)Nc2ccc(OC)cc2)nc(-c2ccncc2)n1	nt	nt	nt	nt	1%	nt
SMILES	POLK inh	Pol eta inh	PI5P4Ka inh	POLB inh	ALOX12 inh	Pol iota inh
CSc1ncc(/C=C2/C(=O)NC(=O)N(C)C2=O)cn1	-6%	1%	?	0%	?	13%
COc1ccccc1CNC(=O)[C@H]1CN2CCC1C[C@@H]2Cn1cc(CO)nn1 (stereo partly drawn)	nt	nt	nt	nt	-16%[176 µM]	nt
CC(=O)c1ccc(NC(=O)OC[C@H]2C[C@@H]3CCN2C[C@@H]3c2cc(C3CCCC3)nc(-c3ccncc3)n2)cc1	nt	nt	nt	nt	-30%	nt
CN1CCC(N(C)c2ncnc3ccc(Br)cc23)CC1	-5%	-4%	1	?	0%	27%
O=C(CSC1c2ccccc2Oc2ccccc21)Nc1cccc(C(=O)O)c1	nt	nt	nt	nt	13%	nt
CC[C@H]1CN2CC[C@H]1C[C@@H]2CNCc1ccc(C(F)(F)F)cc1	nt	nt	nt	nt	37%[176 µM]	nt
Cc1nn(C)c2ncnc(NCCc3c[nH]c(=O)[nH]c3=O)c12	nt	nt	nt	nt	11%	nt
Cc1ccc(/C=C2/C(=O)NC(=O)N(Cc3ccc(F)cc3)C2=O)o1	nt	nt	nt	25%	9%	nt
C[N+]1(C)C2CC[C@H]1CC(OC(=O)C(CO)c1ccccc1)C2 (stereo partly drawn)	6%	-9%	1	nt	-8%	17%
Cc1ccccc1-c1ccc2n(c1=O)C[C@H]1C[C@@H]2CN(C(=O)Nc2ccccc2)C1	nt	nt	nt	nt	39%[176 µM]	nt
CC(C)c1ccc(N2C(=O)NC(=O)/C(=C/c3cnc(-c4ccccc4)nc3)C2=O)cc1	-11%	-2%	-54*	8%	16µM*	2%
COCCNC(=O)N1[C@H]2CC[C@@H]1C(C(=O)OC)=C(c1ccc(OC)c(OC)c1)C2	3%	-19%	-1	nt	7%	19%
Cc1ccc(-n2c(C)cc(/C=C3/C(=O)NC(=O)N(C)C3=O)c2C)cc1	-10%	-3%	-2	5%	-17%	?
COc1ccc(-c2cc([C@H]3CN4CC[C@H]3C[C@@H]4CNC(=O)Nc3ccccc3)n(C)n2)cc1	nt	nt	nt	nt	33%	nt
O=C1CSC(c2ccccc2OC2CCCC2)c2cn[nH]c2N1 (stereo not drawn)	nt	nt	nt	nt	6%	nt
CC(=O)c1cccc(NC(=O)OC[C@H]2C[C@@H]3CCN2C[C@@H]3c2cc(C3CCCC3)nc(C)n2)c1	nt	nt	nt	nt	-2%	nt
CCOP(=S)(OCC)SCSc1ccc(Cl)cc1	15µM*	nt	nt	nt	?	nt
COc1ccc(CCNCc2cccc(Br)c2)cc1	nt	nt	nt	nt	1.3µM*	nt
O=S(=O)(Nc1c(O)ccc2ccccc12)c1ccc(F)cc1	-20%	-5%	-26	nt	?	?
O=C(N/N=C/c1c(O)n(CCC2=CCCCC2)c(=S)[nH]c1=O)c1ccccc1	-12%	-20%	-59*	-24%	28µM*	-1%
COc1ccc(-c2cc([C@H]3CN4CC[C@H]3C[C@@H]4CNCc3ccccn3)n(C)n2)cc1	nt	nt	nt	nt	75%[176 µM]	nt
